This is an account of results in PubChem BioAssay (EPA / NIEHS).

The nature of assay [1]: ATG_CRE_CIS: Attagene CIS-FACTORIAL HepG2 Assay for human cAMP Responsive Element (CRE) binding protein 3 (AID 2282926). To be noted: HepG2 CRE cis-reporter, Attagene multiplexed mRNA; actives raise or lower the signal. A digest of the protocol:
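Cells carrying cis-regulated reporter constructs respond through their own endogenous factors. After 24 h treatment, RNA is reverse-transcribed, amplified, labelled and sized by capillary electrophoresis; up- and down-regulation are both scored against vehicle.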

The nature of assay [2]: ATG_CMV_CIS: Attagene CIS-FACTORIAL HepG2 Assay for human CMV (Internal Marker) (AID 2282928).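 Also: endpoint acts as a background internal control marker rather than a target.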 To be noted: HepG2 CMV promoter reporter, transcription factor profiling; actives raise or lower the signal. In a few lines:
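Reporter transcripts from transfected HepG2 cells are isolated after 24 h of chemical dosing, reverse-transcribed and amplified. Fragments labeled with 6-FAM are cut with HpaI and quantified by capillary electrophoresis; DMSO defines baseline.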

Assay [3] in a line: ATG_DR4_LXR_CIS: Attagene CIS-FACTORIAL HepG2 Assay for human Liver X Receptor (LXR), DR4 submotif (AID 2282929). The note with it: HepG2 Attagene DR4 cis-reporter, mRNA transcription; actives raise or lower the signal. In a few lines:
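Endogenous factor activity at a DR4 cis-element is read as reporter mRNA in transiently transfected HepG2 cells. Exposure lasts 24 h; transcripts are amplified, fluorescently labelled and sized by capillary electrophoresis, with DMSO as baseline.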

The target in assay [4] is Aryl hydrocarbon receptor (Homo sapiens) (UniProt P35869). As to the kind of experiment: ATG_Ahr_CIS: Attagene CIS-FACTORIAL HepG2 Assay for human Aryl Hydrocarbon Receptor (Ahr) (AID 2282930). To be noted: HepG2 AhR cis-factorial reporter transcription; actives raise or lower the signal. In a few lines: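 Read-out: reporter mRNA quantified by RT-PCR with fluorescent primer extension and capillary electrophoresis. Human HepG2 liver cells carried transfected cis-promoter reporter units and were exposed to chemical for 24 h; gain or loss fitted relative to DMSO.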
Chain of Aryl hydrocarbon receptor (Homo sapiens) (P35869 whole entry, looked up): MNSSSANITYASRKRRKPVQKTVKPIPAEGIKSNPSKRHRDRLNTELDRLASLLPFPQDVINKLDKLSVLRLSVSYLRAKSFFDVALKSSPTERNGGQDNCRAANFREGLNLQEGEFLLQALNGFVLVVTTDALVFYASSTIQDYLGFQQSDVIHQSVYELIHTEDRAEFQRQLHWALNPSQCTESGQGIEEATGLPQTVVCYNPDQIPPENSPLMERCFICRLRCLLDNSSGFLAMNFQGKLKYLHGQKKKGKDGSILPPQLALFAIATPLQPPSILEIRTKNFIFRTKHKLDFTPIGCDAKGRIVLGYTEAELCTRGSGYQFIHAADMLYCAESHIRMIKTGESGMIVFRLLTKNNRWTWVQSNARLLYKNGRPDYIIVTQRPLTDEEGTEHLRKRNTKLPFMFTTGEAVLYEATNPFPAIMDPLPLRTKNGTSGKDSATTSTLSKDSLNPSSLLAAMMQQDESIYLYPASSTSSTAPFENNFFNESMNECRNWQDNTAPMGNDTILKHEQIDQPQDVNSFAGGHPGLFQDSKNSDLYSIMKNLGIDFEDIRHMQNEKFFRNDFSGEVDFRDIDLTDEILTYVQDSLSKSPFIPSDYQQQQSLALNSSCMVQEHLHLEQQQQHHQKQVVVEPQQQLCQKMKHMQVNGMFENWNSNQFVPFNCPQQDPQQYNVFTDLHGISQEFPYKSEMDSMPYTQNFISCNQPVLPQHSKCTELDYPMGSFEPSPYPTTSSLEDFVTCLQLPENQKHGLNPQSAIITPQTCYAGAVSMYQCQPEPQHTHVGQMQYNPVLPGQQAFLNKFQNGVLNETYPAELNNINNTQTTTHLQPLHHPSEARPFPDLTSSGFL

The nature of assay [5]: ATG_AP_2_CIS: Attagene CIS-FACTORIAL HepG2 Assay for human Activator Protein 2 (AP-2) (AID 2282932). The note with it: HepG2 AP-2 cis-reporter, Attagene transcription factor profiling; actives raise or lower the signal. In a few lines:
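Liver-derived HepG2 line, cis-reporter system measuring endogenous factors; 24 h dosing; reporter mRNA detected by fluorescent RT-PCR and capillary electrophoresis.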

The nature of assay [6]: ATG_BRE_CIS: Attagene CIS-FACTORIAL HepG2 Assay for human Bone Morphogenetic Protein (BMP) Response Element (BRE) (AID 2282933). The note with it: HepG2 BMP response element reporter, Attagene transcription factor profiling; actives raise or lower the signal. A digest of the protocol:
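After a 24 h chemical treatment, transiently transfected HepG2 cells were lysed for RNA; reporter transcripts were quantified by fluorescent RT-PCR and capillary electrophoresis, normalised to DMSO.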

The target of assay [7] is Retinoic acid receptor alpha (Homo sapiens) (UniProt P10276). Description: ATG_DR5_RAR_CIS: Attagene CIS-FACTORIAL HepG2 Assay for human Retinoic Acid Receptor Alpha (RARE), DR5 submotif (AID 2282934).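 As to AC50: reporter responds to endogenous RAR alpha beta and gamma in HepG2 not RARA alone.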 The note with it: HepG2 Attagene cis-factorial RARE DR5 reporter, mRNA; actives raise or lower the signal. A digest of the protocol:
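Read-out: DR5-driven reporter transcript measured by RT-PCR, 6-FAM primer extension, HpaI digest and capillary electrophoresis. Human HepG2 liver cells carry transiently transfected cis-element reporter constructs; dosing lasts 24 h. Gain or loss of signal fitted against DMSO baseline.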

In assay [8] the target is Transcription factor E2F1 (Homo sapiens) (UniProt Q01094). Description: ATG_E2F_CIS: Attagene CIS-FACTORIAL HepG2 Assay for human E2F Transcription Factor 1 (AID 2282935). The note with it: HepG2 Attagene cis-reporter, E2F reporter RNA transcripts; actives raise or lower the signal. A digest of the protocol:
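Liver-derived HepG2 cells expressing transfected promoter-driven reporter units received test chemical for 24 hours. Signal gains or losses were fitted bidirectionally against DMSO.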

Assay [9] in a line: ATG_E_Box_CIS: Attagene CIS-FACTORIAL HepG2 Assay for human Enhancer Box (E-box) (AID 2282936). To be noted: HepG2 E-box cis-reporter transcription, actives raise or lower the signal. A digest of the protocol: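 In this cell-based setup, HepG2 cells bearing transfected promoter-driven reporter units were exposed to chemicals for 24 h; reporter transcripts were amplified, 6-FAM-labelled, cut with HpaI and sized by capillary electrophoresis.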

Assay [10] is described as follows: ATG_M_61_CIS: Attagene CIS-FACTORIAL HepG2 Assay for M61 Transcription Factor (Internal Marker) (AID 2282937). The note with it: HepG2 Attagene CIS-FACTORIAL M61 internal marker reporter; actives raise or lower the signal. In a few lines:
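This endpoint serves as an internal background control within a multiplexed HepG2 cis-reporter panel. Cells are exposed for 24 h; reporter mRNA is amplified, fluorescently labelled and sized by capillary electrophoresis, with DMSO as negative control.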

Assay [11] is described as follows: ATG_EGR_CIS: Attagene CIS-FACTORIAL HepG2 Assay for human Early Growth Response 1 (EGR1) (AID 2282938). To be noted: HepG2 Attagene CIS-FACTORIAL EGR reporter mRNA; actives raise or lower the signal. In a few lines:
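HepG2, transient MRTU transfection (cis promoters), 24 h compound. RNA → RT (oligo-dT) → PCR → 6-FAM labelling → HpaI cut → CE fluorescence. Bidirectional fit, DMSO baseline.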

A short description of assay [12]: ATG_M_19_CIS: Attagene CIS-FACTORIAL HepG2 Assay for M19 Transcription Factor (Internal Marker) (AID 2282939). To be noted: HepG2 Attagene CIS-FACTORIAL M19 internal marker reporter; actives raise or lower the signal. In a few lines: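 In this multiplexed cell assay, transiently transfected HepG2 reporter units report endogenous transcription-factor activity; after 24 hours of treatment, labelled reporter cDNA fragments are quantified by capillary electrophoresis and fitted bidirectionally against DMSO.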

Assay [13] can be described thus: ATG_Ets_CIS: Attagene CIS-FACTORIAL HepG2 Assay for human Erythroblast Transformation Specific (ETS) (AID 2282941). To be noted: HepG2 ETS cis-reporter transcription, actives raise or lower the signal. In a few lines: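 Bidirectional fit versus DMSO of reporter mRNA signal, detected by RT-PCR and capillary electrophoresis in HepG2 cells transiently transfected with cis-element reporters and dosed 24 h.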

The target in assay [14] is Hepatocyte nuclear factor 3-beta (Homo sapiens) (UniProt Q9Y261). Description: ATG_FoxA2_CIS: Attagene CIS-FACTORIAL HepG2 Assay for human Forkhead box A2 (FOXA2) (AID 2282942). To be noted: HepG2 cis-reporter transcription factor activity, 24 h; actives raise or lower the signal. A digest of the protocol: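 Cells: HepG2, transient multiplex reporter transfection. Exposure 24 h. Detection: reporter-specific RT-PCR, fluorescent labelling, restriction digest, capillary electrophoresis. Analysis: bidirectional curve fit, DMSO as negative control.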
Chain of Hepatocyte nuclear factor 3-beta (Homo sapiens) (Q9Y261 whole entry, looked up): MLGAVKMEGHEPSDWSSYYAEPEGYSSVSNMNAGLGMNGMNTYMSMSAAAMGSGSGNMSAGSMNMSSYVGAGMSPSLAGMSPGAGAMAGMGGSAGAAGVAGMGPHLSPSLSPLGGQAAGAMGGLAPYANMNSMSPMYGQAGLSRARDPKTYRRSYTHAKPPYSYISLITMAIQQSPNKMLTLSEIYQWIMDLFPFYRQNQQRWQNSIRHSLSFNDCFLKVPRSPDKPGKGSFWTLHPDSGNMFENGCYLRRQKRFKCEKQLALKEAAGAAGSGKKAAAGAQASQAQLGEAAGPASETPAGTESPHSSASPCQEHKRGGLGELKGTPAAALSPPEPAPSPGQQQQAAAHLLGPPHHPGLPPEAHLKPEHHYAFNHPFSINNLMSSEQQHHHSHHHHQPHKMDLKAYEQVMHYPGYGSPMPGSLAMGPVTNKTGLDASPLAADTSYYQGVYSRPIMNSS

A short description of assay [15]: ATG_FoxO_CIS: Attagene CIS-FACTORIAL HepG2 Assay for human Forkhead box O (FoxO) (AID 2282943). The note with it: HepG2 Attagene cis-reporter, FoxO element, mRNA; actives raise or lower the signal. In a few lines: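 Read-out: fluorescence of 6-FAM-labelled reporter cDNA fragments resolved by capillary electrophoresis. Transiently transfected HepG2 cells were dosed for 24 h; activity fitted in both directions relative to DMSO controls.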

A short description of assay [16]: ATG_GATA_CIS: Attagene CIS-FACTORIAL HepG2 Assay for human GATA Binding Protein (AID 2282944). The note with it: HepG2 GATA cis-element reporter, Attagene multiplex mRNA; actives raise or lower the signal. A digest of the protocol: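 Measures endogenous transcription factor-driven reporter mRNA in HepG2 cells transiently carrying cis-regulated constructs. 24 h dosing; RNA via oligo(dT) reverse transcription, PCR, HpaI digestion, capillary electrophoresis; fitted relative to DMSO.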

Assay [17] in a line: ATG_GLI_CIS: Attagene CIS-FACTORIAL HepG2 Assay for human Zinc Finger Protein GLI1 (AID 2282945). To be noted: HepG2, Attagene cis-factorial reporter mRNA, GLI element; actives raise or lower the signal. A digest of the protocol: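 Transiently transfected HepG2 cells report endogenous transcription factor activity via cis-element-driven reporter units. After 24 h compound exposure, reporter mRNA was measured by RT-PCR with capillary electrophoresis; bidirectional fitting against DMSO baseline.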

The nature of assay [18]: ATG_AP_1_CIS: Attagene CIS-FACTORIAL HepG2 Assay for human Activator Protein 1 (AP-1) (AID 2282931). The note with it: HepG2 Attagene cis-factorial AP-1 reporter mRNA; actives raise or lower the signal. In a few lines:
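Fluorescence of labelled PCR fragments separated by capillary electrophoresis gives reporter mRNA levels. HepG2 with transfected cis-regulated reporter units, 24 h exposure; DMSO serves as baseline for bidirectional curve fits.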

Assay [19] can be described thus: ATG_ERE_CIS: Attagene CIS-FACTORIAL HepG2 Assay for Estrogen Response Element (ERE) (AID 2282940). To be noted: HepG2 ERE cis-reporter, Attagene RNA transcript; actives raise or lower the signal. In a few lines: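 Measuring endogenous transcription factor output, the assay doses transfected HepG2 cells for 24 hours and quantifies reporter transcripts by fluorescent RT-PCR and capillary electrophoresis, with DMSO as baseline.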

Active and inactive are the calls of the source. The calls were made as follows: active = hit-call score of the fitted dose curve at least 0.9, where 1 is the maximum; inactive = score below 0.9.

Chain of Transcription factor E2F1 (Homo sapiens) (Q01094 whole entry, looked up): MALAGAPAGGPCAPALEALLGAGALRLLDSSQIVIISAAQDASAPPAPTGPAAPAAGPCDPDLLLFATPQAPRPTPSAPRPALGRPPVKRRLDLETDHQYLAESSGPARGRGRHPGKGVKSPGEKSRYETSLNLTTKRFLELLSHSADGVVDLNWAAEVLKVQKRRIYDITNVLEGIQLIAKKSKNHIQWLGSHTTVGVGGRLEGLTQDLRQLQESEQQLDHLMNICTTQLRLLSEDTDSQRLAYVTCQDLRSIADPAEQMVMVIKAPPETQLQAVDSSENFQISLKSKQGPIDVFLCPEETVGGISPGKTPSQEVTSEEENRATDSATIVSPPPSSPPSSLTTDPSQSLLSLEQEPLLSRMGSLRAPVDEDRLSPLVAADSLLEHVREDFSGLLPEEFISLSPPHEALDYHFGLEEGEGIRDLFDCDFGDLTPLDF
Chain of Retinoic acid receptor alpha (Homo sapiens) (P10276 whole entry, looked up): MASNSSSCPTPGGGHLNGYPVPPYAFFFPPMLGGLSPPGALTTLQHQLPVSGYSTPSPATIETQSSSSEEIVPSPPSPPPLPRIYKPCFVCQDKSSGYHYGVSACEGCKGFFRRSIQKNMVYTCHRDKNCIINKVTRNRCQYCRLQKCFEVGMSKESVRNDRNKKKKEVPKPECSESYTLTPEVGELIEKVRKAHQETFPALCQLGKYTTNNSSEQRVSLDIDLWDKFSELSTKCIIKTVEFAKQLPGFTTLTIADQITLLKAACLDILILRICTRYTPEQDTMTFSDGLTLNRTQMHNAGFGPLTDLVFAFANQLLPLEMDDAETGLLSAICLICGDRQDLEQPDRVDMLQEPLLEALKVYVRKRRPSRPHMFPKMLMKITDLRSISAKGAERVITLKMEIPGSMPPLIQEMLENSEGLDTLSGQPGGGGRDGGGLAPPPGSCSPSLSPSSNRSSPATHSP

As to `CC(O)CCO` (configuration not stated), the call in [1], in assay [2], in [3], in assay [4], in assay [5] and in assay [6] was inactive. The compound was called inactive in assay [7], in [8], in [9], in [10], in assay [11] and in [12]. Also, the compound was classed as inactive in assay [13], in [14], in assay [15], in assay [16] and in [17].
By AC50 is commonly meant the concentration giving half of the maximal activity seen. For the compound `Oc1ccc2ccc3cccc4ccc1c2c34`, the outcome in assay [1], in assay [2], in assay [18], in [5], in assay [6] and in assay [7] was inactive. In addition, the outcome in assay [8], in assay [9], in assay [10], in assay [11], in assay [12] and in assay [13] was inactive. Moreover, the outcome in [14], in assay [15], in [16] and in [17] was inactive. Moreover, the AC50 in assay [3] is 11.1 µM (active).
For the compound `OCCCBr`, the compound was classed as inactive in assay [1], in [2], in assay [3], in assay [4], in [5] and in assay [6]. The call in assay [7], in assay [8], in assay [9], in assay [10], in [11] and in assay [12] was inactive. The result in assay [19], in [13], in assay [14], in assay [15], in assay [16] and in assay [17] was inactive.
For the compound `CNC(=O)Oc1cccc2c1OC(C)(C)C2`, the call in assay [1], in assay [2], in assay [3], in assay [6], in [7] and in assay [8] was inactive. The result in assay [9], in assay [10], in assay [11], in assay [12], in assay [19] and in assay [13] was inactive. Also, the compound was called inactive in assay [14], in assay [15], in assay [16] and in assay [17]. The AC50 in [4] is 65.6 µM (active).
For the compound `O=[N+]([O-])C(Br)(CO)CO`, the AC50 was 170 µM (active) in [1], 153 µM (active) in [7], 100 µM (active) in assay [11] and 169 µM (active) in assay [17]. The call in assay [2], in assay [3], in assay [4], in [5], in assay [6] and in assay [8] was inactive. The outcome in [9], in assay [10], in assay [12], in [19], in assay [13] and in [14] was inactive. Further, the result in assay [15] and in [16] was inactive.
